In the supplement of paper PMC6992640:
Where a name gives a salt, the structure may show the parent alone. ± gives the standard deviation of the averaged measurements.

Key:
Test in all cases: cell viability (% of vehicle); higher = less cytotoxic
Settings in all cases: 10 µM; 72 h
[1] = tested on: HCI01 (cells of a triple-negative basal-like breast cancer xenograft)
[2] = tested on: HCI03 (cells of an ER-positive luminal breast cancer xenograft)
[3] = tested on: HCI09 (cells of a triple-negative luminal androgen receptor type breast cancer xenograft)
[4] = tested on: HCI11 (cells of an ER-positive luminal breast cancer xenograft)
[5] = tested on: HCI13 (cells of an ER-positive luminal breast cancer xenograft)
[6] = tested on: HCI16 (cells of a triple-negative basal-like breast cancer xenograft)
[7] = tested on: UCD52 (cells of a triple-negative basal-like breast cancer xenograft)
[8] = tested on: WHIM2 (cells of a triple-negative basal-like breast cancer xenograft)
[9] = tested on: WHIM30 (cells of a triple-negative basal-like breast cancer xenograft)
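Further: PDX cells carrying CMV promoter-driven luciferase, viability read as total photon flux per second by IVIS imaging following D-luciferin, vehicle control 0.1% DMSO.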

Row | SMILES | cell viability [1] | cell viability [2] | cell viability [3] | cell viability [4] | cell viability [5] | cell viability [6] | cell viability [7] | cell viability [8] | cell viability [9]
1 | Nc1nc(N)nc(NC2CC2)n1 [Cyromazine] | 111 ± 13 | 182 | 107 ± 1.9 | 97.8 | 109 ± 22 | 134 | 100 ± 2.3 | 105 ± 28 | 154 ± 13
2 | CCN(C)C(=O)Oc1cccc(C(C)N(C)C)c1 (configuration not stated) [Rivastigmine] | 107 ± 11 | 112 | 109 ± 4.2 | 106 | 98.3 ± 1.7 | 96.3 | 101 ± 7.6 | 103 ± 16 | 118 ± 9.7
3 | Cc1c(N)nc(C(CC(N)=O)NCC(N)C(N)=O)nc1C(=O)NC(C(=O)NC(C)C(O)C(C)C(=O)NC(C(=O)NCCc1nc(-c2nc(C(=O)NCCC[S+](C)C)cs2)cs1)C(C)O)C(O[C@@H]1O[C@@H](CO)[C@@H](O)[C@H](O)[C@@H]1O[C@H]1O[C@H](CO)[C@@H](O)[C@H](OC(N)=O)[C@@H]1O)c1cnc[nH]1 (some centres not stated) [Bleomycin Sulfate] | 117 ± 3.2 |  | 61.2 ± 15 | 106 | 39.2 ± 24 | 83.4 | 109 ± 6.6 | 77 ± 1.2 | 100 ± 27
4 | O=c1[nH]c2ccccc2n1CCCN1CCC(n2c(=O)[nH]c3cc(Cl)ccc32)CC1 [Domperidone] | 195 ± 80 | 103 | 113 ± 65 | 84.9 |  |  | 128 ± 5.5 | 83.8 ± 4.6 | 176 ± 9.8
5 | CCC1(C)CC(=O)NC(=O)C1 [Bemegride] | 112 ± 13 | 96.5 | 91.7 ± 10 | 109 | 162 ± 13 | 108 | 85.8 ± 8.3 | 97.9 ± 6 | 97.2 ± 8.1
6 | Cl.NCCc1c[nH]c2ccc(O)cc12 [Serotonin HCl] | 103 ± 13 | 132 | 99.9 ± 4 | 94.8 | 57.8 ± 1.6 | 109 | 100 ± 9.6 | 137 ± 45 | 163 ± 26
7 | CC(=O)Nc1cc([As](=O)(O)O)ccc1O [Arsonic acid] | 105 ± 4.4 | 144 | 102 ± 22 | 112 | 73.2 ± 4.5 | 105 | 112 ± 25 | 101 ± 23 | 132 ± 15
8 | CN(C)C1C(=O)C(C(N)=O)=C(O)C2(O)C(=O)C3=C(O)c4c(O)cccc4C(C)(O)C3C(O)C12 (configuration not stated) [Oxytetracycline (Terramycin)] | 83 ± 9.9 | 126 | 108 ± 23 | 85.3 | 115 ± 6.2 | 122 | 99.8 ± 2.1 | 72.1 ± 17 | 121 ± 4.7
9 | CCC(COC(=O)c1cc(OC)c(OC)c(OC)c1)(c1ccccc1)N(C)C (configuration not stated) [Trimebutine] | 116 ± 6.9 | 109 | 103 ± 7.8 | 92.9 |  | 135 | 84.9 ± 15 | 96.2 ± 2.8 | 111.2 ± 0.53
10 | NCCC(O)(P(=O)([O-])O)P(=O)([O-])O.[Na+].[Na+] [Pamidronate Disodium] | 85.1 ± 9.1 | 82.9 | 86.9 ± 2.1 | 80.8 | 95.2 ± 14 | 59.9 | 76.4 ± 15 | 75 ± 21 | 92.4 ± 13
11 | CN1C2CCC1CC(OC(=O)C(CO)c1ccccc1)C2.CN1C2CCC1CC(OC(=O)C(CO)c1ccccc1)C2.O.O=S(=O)(O)O (configuration not stated) [Atropine] | 104 ± 7.5 | 134 | 108 ± 16 | 114 | 95.4 ± 4.6 | 101 | 83.3 ± 5.5 | 91.6 ± 19 | 98.4 ± 7.8
12 | O=C1CCC2(O)C3Cc4ccc(O)c5c4C2(CCN3CC2CC2)C1O5 (configuration not stated) [Naltrexone] | 111 ± 8.9 | 121 | 97.4 ± 10 | 103 | 100.1 ± 0.98 | 93.4 | 94.5 ± 12 | 92.4 ± 14 | 130 ± 23
13 | CCN(C)C(=O)Oc1cccc(C(C)N(C)C)c1.O=C(O)C(O)C(O)C(=O)O (configuration not stated) [Rivastigmine Tartrate] | 115.8 ± 0.12 | 116 | 127 ± 62 | 119 | 133 ± 51 | 151 | 111 ± 15 | 91.8 ± 31 | 131 ± 13
14 | C[N+]1(C)[C@@H]2C[C@@H](OC(=O)C(CO)c3ccccc3)C[C@H]1[C@@H]1O[C@@H]12.[Br-] (some centres not stated) [Methscopolamine] | 106 ± 8.5 | 128 | 107 ± 9.7 | 93.2 |  | 97.9 | 80.6 ± 12 | 87.7 ± 8 | 138.9 ± 0.7
15 | CN1C(=O)CCS(=O)(=O)C1c1ccc(Cl)cc1 (configuration not stated) [Chlormezanone] | 90 ± 11 | 118 | 92.3 ± 7.5 | 105 | 71.1 ± 7.2 | 122 | 104 ± 10 | 113 ± 12 | 172.2 ± 0.74
16 | Cl.Cn1c(CCCC(=O)O)nc2cc(N(CCCl)CCCl)ccc21 [Bendamustine HCl] | 98.2 ± 7.3 | 93.5 | 95.2 ± 2.5 | 83.5 | 94.9 ± 12 | 77.4 | 97.9 ± 1.9 | 71.4 ± 9.1 | 92.1 ± 14
17 | Cc1cccc(C)c1NC(=O)CN1CCCC1=O [Nefiracetam] | 124 ± 21 | 128 | 99.9 ± 6.5 | 91.9 | 149 ± 33 | 113 | 74.9 ± 0.92 | 85.6 ± 9.6 | 165 ± 5.6
18 | CC(C)NCC(O)c1ccccc1Cl.Cl (configuration not stated) [Clorprenaline HCL] | 104 ± 18 | 121 | 73.1 ± 30 | 93.9 | 83.1 ± 11 | 104 | 90.6 ± 16 | 88.3 ± 13 | 103 ± 2.4
19 | CCCC1CC(=O)N(C(CC)C(N)=O)C1 (configuration not stated) [Brivaracetam] | 98 ± 7 | 163 | 97.1 ± 1.8 | 89.3 | 87.83 ± 0.76 | 101 | 106 ± 1.4 | 98.2 ± 12 | 128 ± 11
20 | O=S(=O)(F)Cc1ccccc1 | 131 ± 25 | 127 | 89.27 ± 0.7 | 92.5 | 87.2 ± 19 | 100 | 106.1 ± 0.78 | 104 ± 31 | 111 ± 22
21 | CCOC(=O)c1cncn1C(C)c1ccccc1.Cl (configuration not stated) [Etomidate hydrochloride] | 137 ± 30 | 155 | 125 ± 37 | 117 |  | 117 | 97.3 ± 9.7 | 145 ± 30 | 76.4 ± 5.3
22 | CC(=O)OC1CC2CCC3C(CCC4(C)C3CC([N+]3(C)CCCCC3)C4OC(C)=O)C2(C)CC1[N+]1(C)CCCCC1.[Br-].[Br-] (configuration not stated) [Pancuronium dibromide] | 99.4 ± 8.2 | 106 | 105 ± 2.1 | 93.3 |  | 95.5 | 79.4 ± 3.5 | 94.3 ± 4.8 | 103 ± 4.2
23 | CC(=Cc1csc(C)n1)C1CC2OC2(C)CCCC(C)C(O)C(C)C(=O)C(C)(C)C(O)CC(=O)O1 (configuration not stated) [Epothilone B (EPO906, Patupilone)] | 154 ± 16 | 119 | 91.4 ± 4.8 | 99.2 | 111 ± 2.6 |  | 78.2 ± 9.1 | 75.9 ± 13 | 137 ± 13
24 | CN(C)C(=O)Oc1ccc[n+](C)c1.[Br-] [Pyridostigmine Bromide] | 104 ± 11 | 120 | 103 ± 3.5 | 92.1 | 136 ± 13 | 105 | 72 ± 2.6 | 96.8 ± 6.6 | 101 ± 3.2
25 | O.O=P1(N(CCCl)CCCl)NCCCO1 (configuration not stated) [Cyclophosphamide monohydrate] | 133 ± 17 | 147 | 90.3 ± 17 | 125 | 140 ± 5.4 | 125 | 98.5 ± 2.4 | 106 ± 2.2 | 130 ± 8.5
